# This is a sample that favours compounds with a hit; in the whole collection about 7.3% have one here.
# HCMV antiviral = qHTS Assay for inhibitors of the human cytomegalovirus (HCMV). 4.5% of 410,000 active. AID 1259415, 2018. activity change, negative = inhibition, % at 57.5 µM. HFF cells, HCMV-luciferase reporter, 72 h; hits give low values; in the data active = activity change below about -60%; inconclusive = no clear call, values can overlap the other calls; inactive = above about -39%
#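 Compounds were evaluated in HFFs infected with an HCMV luciferase reporter virus (MOI 1 PFU/cell). Luciferase in lysates collected 72 h post infection served as the replication measure.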
# FMDV inh = High Throughput Screening for Foot and Mouth Disease Virus Antivirals; FMDV antiviral cell-based qHTS; Potency, µM (titrated, usually from 57.9 µM), for the others: at the top dose activity change, negative = inhibition, most hits filed as inhibitors; 1.2% of 410,000 active; AID 1159524, 2015; calls by dose curve; tested in HEK293T cells; note: read-out not given here; potency is the fitted concentration of half-maximal effect; nearly all actives have a fitted effect of over 45% in size
# Vaccinia mCherry = qHTS for Stage-Specific Inhibitors of Vaccinia Orthopoxvirus: mCherry Reporter Primary qHTS; 0.63% of 310,000 active; Vaccinia virus mCherry reporter infection, fluorescence; AID 720579, 2013; Potency, µM (highest dose often 36.5 µM), inactives show at the top dose activity change, negative = inhibition, actives largely listed as inhibitors; calls by dose curve; tested in A549 cells; note: potency is the fitted concentration of half-maximal effect; nearly all actives have a fitted effect of over 35% in size
# HCV inh = qHTS Assay for Inhibitors of Hepatitis C Virus (HCV); Huh7.5.1 HCVcc-Cre infection, luciferase reporter, 44 h; Potency, µM (titrated, usually from 41.8 µM), without a hit: top-dose activity change, negative = inhibition, most hits filed as inhibitors; 3.4% of 340,000 active; AID 651820, 2012; active = well fitted inhibition curve with a large enough effect; inconclusive = small, poorly fitted or top-dose-only effect, or another doubt; inactive = no such curve, though single readings can be large or run the other way; note: potency is the fitted concentration of half-maximal effect
#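 Reporter virus HCVcc-Cre (~0.5 moi) infects cells exposed to compound; seeding density 1,000 cells/well with 4 h settling beforehand. Luminescence, 15 sec read, taken 44 h post-infection following a 15 min RT substrate incubation.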
# Vaccinia Venus = qHTS for Stage-Specific Inhibitors of Vaccinia Orthopoxvirus: Venus Reporter Primary qHTS. 0.46% of 330,000 active. Potency, µM (top dose mostly 36.5 µM), for inactives: at the top dose activity change, negative = inhibition, most hits filed as inhibitors. Vaccinia virus Venus reporter expression, fluorescence; calls by dose curve; tested in A549 cells; note: potency is the fitted concentration of half-maximal effect; nearly all actives have a fitted effect of over 30% in size
# The depositor's hits bear a star; i = inactive; ? = inconclusive; . = no result given; + = active, no number; [ ] = dose if it differs, or a comment. % is set by controls: 0 for no effect and ±100 for the full control effect.
SMILES,HCMV antiviral,FMDV inh,Vaccinia mCherry,HCV inh,Vaccinia Venus
Cc1cccc(OCCCCCn2ccnc2)c1C,-81*,-16%,.,?,.
CCc1ccc(Cn2c(CNS(=O)(=O)c3ccc([N+](=O)[O-])cc3)nc3cccnc32)cc1,13,59%,-9%,.,2%
CCN(CC)c1ccc(/C=N/Nc2ccc(C)cc2)c(O)c1,-20,7%,-19%,3%,-1%
CCN(CC)S(=O)(=O)c1cccc(S(=O)(=O)c2cccc(S(=O)(=O)N(CC)CC)c2)c1,-69*,-4%,.,11µM*,.
O=[N+]([O-])c1ccc(Oc2ccc(S(=O)(=O)N3CCCCC3)cc2)cc1,-63*,?,-13%,?,-10%
O=C(Nc1nccs1)c1ccc(COc2ccc(F)cc2)o1,38,0%,.,?,.
COc1ccccc1CN1CCC(CNS(=O)(=O)c2cc(-c3onc(C)c3C)ccc2OC)CC1,21,11%,?,10µM*,-26%
Cc1nn2c(-c3ccco3)ccnc2c1-c1ccc(Cl)cc1,10,49%,-20%,.,-19%
N#Cc1cc2c(nc1S(=O)(=O)Cc1ccccc1)CCCC2,-63*,12%,-8%,13%,-13%
CCC1CN(C(=O)N2CCC(C(=O)NCCc3ccccc3OC)CC2)c2ccccc2O1 (stereo unspecified),+,-18%,i,?,-10%
CCOC(=O)N1CCC(N(CCN(C)C)C(=S)Nc2cccc(C)c2)CC1,11,-13%,-11%,13%,-10%
Cn1cnnc1SCc1ccc(C(=O)N=Nc2c(O)n(Cc3ccc(Cl)cc3)c3ccccc23)cc1,-33,-25%,?,10µM*,?
O=C(NCc1ccncn1)[C@H]1[C@H](CO)[C@H]2Cn3c(cccc3=O)[C@@H]1N2CC1CC1,1,.,.,.,.
CCOC(=O)c1c(CC(C)C)csc1NC(=O)COC(=O)C1=NNC(=O)CC1,-11,-9%,i,?,-12%
OCCCCNCc1cc(Br)ccc1OCc1ccccc1,-17,-13%,.,?,.
CCN(C(=O)c1sc2nc3n(c(=O)c2c1C)CCCC3)c1ccccc1F,-39,-17%,-19%,.,-14%
COC(=O)c1ccc2nc(-c3cccc(Cl)c3)c(Cc3ccccc3C(F)(F)F)n2c1,-18,.,.,.,.
CCCOc1ccc(/C=N/Nc2ccccc2[N+](=O)[O-])c(O)c1,?,11µM*,-14%,11%,-2%
O=C(Cn1c(=O)oc2ccccc21)N(Cc1ccccc1)C1CCS(=O)(=O)C1 (stereo unspecified),-101*,-15%,-10%,19%,-9%
COC(=O)C(C)Sc1nc2c(cnn2-c2ccccc2)c(=O)[nH]1 (stereo unspecified),2,-13%,-13%,-9%,-3%
CCOc1ccc2nc(NC(=O)C(NS(=O)(=O)c3cccc4nsnc34)C(C)C)sc2c1 (stereo unspecified),126,-25%,7.9µM*,?,?
COc1ccccc1CNc1nc2c(S(=O)(=O)c3ccccc3)nnn2c2ccc(Cl)cc12,7,5%,?,.,?
O=C(/C=C/c1ccco1)Oc1cc(Br)cc(/C=N/NC(=O)c2ccccc2O)c1,-101*,?,2.8µM*,?,?
CCCOc1ccc(CC2CCC(=O)NC2=O)cc1 (stereo unspecified),-69*,11µM*,.,8%,.
CCOC(=O)C(C)n1cnc2scc(-c3ccc(C)cc3)c2c1=O (stereo unspecified),11,8%,.,-12%,.
SMILES,HCMV antiviral,FMDV inh,Vaccinia mCherry,HCV inh,Vaccinia Venus
CN(C)CC1CC/C(=C\c2ccc(O)cc2)C1=O (stereo unspecified),-76*,?,?,?,-20%
CNC(=S)N(C)[C@H]1c2c(ccc3ccccc23)OC[C@H]1CO,-60*,0%,?,1%,-18%
CC1=C(C(=O)Nc2ccccc2)C(c2cccc(O)c2)n2nc(-c3ccccc3Cl)nc2N1 (stereo unspecified),26,-17%,-5%,.,-4%
COc1cc(C(=O)OCCCN2CCCN(CCCOC(=O)c3cc(OC)c(OC)c(OC)c3)CC2)cc(OC)c1OC,171,-15%,-6%,8.9µM*,-9%
CCOC(=O)Cn1c(=O)c2c(nc(Br)n2Cc2ccccc2Cl)n(C)c1=O,37,?,-11%,?,-5%
Cc1nc(N2CCN(C(=O)c3ccco3)CC2)c2c3c(sc2n1)CC(C)CC3 (stereo unspecified),?,?,.,13µM*,.
O=c1c(=O)n(-c2ccccc2)ccn1Cc1c(F)cccc1Cl,?,32%,-3%,.,-9%
COc1ccc(OC)c(N(CC(=O)NCCSCc2ccco2)S(=O)(=O)c2ccccc2)c1,-29,-22%,-7%,-6%,-10%
CC(=O)c1c(C)[nH]c(C(=O)CN2CCN(S(=O)(=O)c3ccccc3F)CC2)c1C,?,18µM*,-26%,3%,-18%
CC1CCCCN1C(=O)Cn1c(=O)n(-c2ccc(Cl)cc2)c(=O)c2c3c(sc21)CCC3 (stereo unspecified),-16,1%,-8%,.,4%
FC(F)(F)COc1nc(OCC(F)(F)F)nc(N2CCN(c3ccccc3)CC2)n1,-23,?,.,-21%,?
CC(C)(C)NC(=O)N1CCN(c2nc3ccc(Cl)cc3s2)CC1,.,-6%,-9%,13µM*,-13%
Cc1ccc(-n2ncc(C#N)c2/N=C/N2CCCCCC2)cc1,-21,?,-15%,10µM*,-8%
CN(NC(=S)Nc1ccc(OC(F)F)cc1)C(=S)Nc1ccc(OC(F)F)cc1,-5,8%,?,?,-2%
COc1ccc(NC(=O)c2ccncc2)cc1S(=O)(=O)N1CCCCC1,-16,3%,-17%,.,-12%
CC(=O)c1cc(O)c2ccccc2c1O,85,-18%,.,4%,.
CNc1ccc(/C=C2\C=Cc3ccccc32)cc1Cl,.,.,-23%,.,-15%
CC1=CC(=O)C(C(C)C)=C/C1=N/OS(=O)(=O)c1ccccc1,-89*,25µM*,.,6.3µM*,.
Cc1cc(C)c(Nc2cc(S(=O)(=O)O)c(N)c3c2C(=O)c2ccccc2C3=O)c(C)c1,3,8.9µM*,-25%,13%,?
O=C(Nc1nnc(-c2ccncc2)o1)c1ccc2ccccc2c1,-95*,-6%,-25%,10%,-7%
